The results in this text go back to PubChem BioAssay (NCATS).

Results filed as inconclusive are left out. Where a call stands in place of a potency, no number is given. Calls of active or inactive are those of the source. Calls follow the shape of the dose curve; as a rule, active = well fitted inhibition curve with a large enough effect; inconclusive = small, poorly fitted or top-dose-only effect; inactive = no such curve, though single readings can be large or run the other way.

In the assay the target is Retinaldehyde dehydrogenase 3 (Homo sapiens) (UniProt P47895). Kind of assay: qHTS for Inhibitors of the Aldehyde Dehydrogenase Family (ALDH1A3) Primary screen (AID 2061315). Conditions: ALDH inhibition qHTS; series mostly up to 56 µM. A general note: In qHTS, concentration-response curves come from the screen itself.
On to `C[N+]1(C)[C@@H]2CC[C@H]1CC(OC(=O)C(O)c1ccccc1)C2` (stereo partly drawn), for which the Potency result is “inactive”.
Still for that read-out and setting: the same measure for `CC(=O)O[C@@H]1C[C@@]23C[C@@]24CC[C@H](O[C@@H]2OC[C@H](O)[C@H](O)[C@H]2O)C(C)(C)[C@@H]4CC[C@H]3[C@]2(C)[C@@H](O)C34O[C@H](C[C@@H](C)[C@@H]3[C@@]12C)[C@@H](C(C)(C)O)O4`: “inactive”.
As for `C[C@@H]1O[C@@H](O[C@H]2[C@H](OC(=O)[C@]34CCC(C)(C)C[C@H]3C3=CCC5[C@@]6(C)C[C@H](O)[C@H](O[C@@H]7O[C@H](CO[C@@H]8OC[C@H](O)[C@H](O)[C@H]8O)[C@@H](O)[C@H](O)[C@H]7O)C(C)(C)C6CC[C@@]5(C)[C@]3(C)C[C@H]4O)OC[C@@H](O)[C@@H]2O)[C@H](O)[C@H](O[C@@H]2OC[C@](O)(CO)[C@H]2O)[C@H]1O[C@@H]1OC[C@H](O)[C@H](O[C@@H]2OC[C@@H](O)[C@H](O)[C@H]2O)[C@H]1O` (stereo partly drawn), the activity change, negative = inhibition was 0.994% [at 11.2 µM] (inactive).
For `Cc1ncc(CCCN(C)C)cc1Nc1ncc2c(n1)-c1ccc(C(F)(F)F)cc1NC(=S)C2`, the Potency entry was “inactive”.
The same measure, in the same setting: the same measure for `COC1(CC(C)C)NC(=O)C(O)(Cc2ccccc2)NC1=O` (stereo not drawn): “inactive”; for `CCn1nnnc1NCc1ccc(C(C)C)cc1`: “inactive”; for `CC12CCC3C(C)(C)C(O)CCC3(C)C1Cc1c(oc(C(=O)O)cc1=O)O2` (stereo not drawn): “inactive”.
For the molecule `Cc1cc(O[C@@H]2O[C@H](COC(=O)CC(=O)O)[C@@H](O)[C@H](O)[C@H]2O)c(C(C)C)cc1O`, the Potency entry is “inactive”.
For `Cc1ccc(OC[C@H](O)[C@H](C)NC(C)C)c2c1CCC2`, the Potency entry was “inactive”.
Same read-out and setting: with `CC1(C)CC[C@]2(C(=O)O[C@@H]3O[C@H](CO)[C@@H](O)[C@H](O)[C@H]3O)CC[C@]3(C)C(=CCC4[C@@]5(C)CC[C@H](O[C@@H]6O[C@H](C(=O)O)[C@@H](O[C@@H]7O[C@H](CO)[C@@H](O)[C@H](O)[C@H]7O)[C@H](O)[C@H]6O[C@@H]6O[C@H](CO)[C@@H](O)[C@H](O)[C@H]6O)C(C)(C)C5CC[C@]43C)C2C1` (stereo partly drawn) the entry was “inactive”.
On the same count and under the same terms, the same measure for `O=C(/C=C/c1ccc(O)cc1)OC[C@]12O[C@H]1[C@@H](O)[C@@H]1C=CO[C@@H](O[C@@H]3O[C@H](CO)[C@@H](O)[C@H](O)[C@H]3O)[C@@H]12`: “inactive”.
On the same count and under the same terms, with `C/C=C(/C)C(=O)O[C@@H]1C[C@@H](OC(=O)CC(C)C)C2(C)C3C(=O)C=C(C)C2C3C1(C)C` (stereo partly drawn) the entry was “inactive”; with `C=C1C(=O)O[C@@H]2C[C@]3(C)[C@@H](CCC(C)=O)[C@@H]3C[C@H]12`, “inactive”; with `COC(=O)CC(O)C1OC(c2ccccc2)C(O)C1O` (stereo not drawn), “inactive”.
As to `Clc1ccc(CN[C@H]2CCN(c3ncc(Br)cn3)C2)c(Cl)c1`, the Potency result was “inactive”.
The same measure, in the same setting: the same measure for `CC1=CC(=O)CC2C1(O)CCC(C)C21CC(c2ccoc2)OC1=O` (stereo not drawn): “inactive”; for `COc1cc(O)c(C(=O)CCc2ccc(O)cc2)c(O[C@@H]2O[C@H](CO)[C@@H](O)[C@H](O)[C@H]2O)c1`: “inactive”.
On to `CC(C)c1ccc2c(c1)C(O)CC1C(C)(C(=O)O)CCCC21C` (stereo not drawn), for which the Potency entry was “inactive”.
On the same count and under the same terms, the same measure for `O=C(Nc1c(-c2cccs2)nc2ccccn12)c1ccc(Cl)cc1`: “inactive”; for `CN(CC1(C)CCCO1)S(=O)(=O)c1ccc(Cl)c(S(N)(=O)=O)c1` (stereo not drawn): “inactive”.
The same measure, in the same setting: with `CC(CCO)CCC1C2(C)CCCC(C)(C)C2CC[C@@]1(C)O` (stereo partly drawn) the entry was “inactive”; with `CC(C)(O)C1CCC(C)(C2CCC3(C)C4CCC5C(C)(C(=O)OC6OC(CO)C(O)C(O)C6O)C(O)CC(O)C56CC46CCC23C)O1` (stereo not drawn), “inactive”.
As for `OC[C@H]1O[C@@H](OC(CCCCc2ccc(O)cc2)CCc2ccc(O)cc2)[C@H](O[C@@H]2OC[C@](O)(CO)[C@H]2O)[C@@H](O)[C@@H]1O` (stereo partly drawn), the Potency entry is “inactive”.
Same read-out and setting: the same measure for `C=C1CC[C@]2(C(=O)O[C@@H]3O[C@H](CO)[C@@H](O)[C@H](O)[C@H]3O)CC[C@]3(C)C(=CCC4[C@@]5(C)C[C@H](O)[C@@H](O[C@@H]6O[C@H](C(=O)O)[C@@H](O)[C@H](O)[C@H]6O)[C@](C)(C=O)C5CC[C@]43C)C2C1` (stereo partly drawn): “inactive”; for `CC(=O)OC1CCC2(C)C(CCC3(C)C2CC=C2C4CC(C)(C)CCC4(C)CCC23C)C1(C)C(=O)O` (stereo not drawn): “inactive”.
As for `CC(C(=O)O)c1ccc(/C=C2\CCCCC2=O)cc1` (stereo not drawn), the Potency entry is “inactive”.
On the same count and under the same terms, the same measure for `COc1cc(NC(=O)c2cccc(-n3cc(NC(=O)Nc4cccc(C)c4)cn3)c2)cc(OC)c1OC`: “inactive”; for `CCC(=O)N[C@@H]1Cc2ccccc2[C@H](c2ccccc2)C1`: “inactive”.
